# Assay outcomes: PubChem BioAssay, The Scripps Research Institute Molecular Screening Center
# This excerpt belongs to a sample that is enriched for hits.
# TTR transcr act = TTR transcription activators in neuroblastoma reporter cells, primary screen, cell-based, luminescence, SH-SY5Y, TTR promoter Gaussia luciferase | 100% = recombinant luciferase protein wells | activation, % at 16.7 µM | 92,000 compounds, 1.3% hits;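 active = activation above the mean of all tested compounds plus 3 SD, cut at about 9.5% in these data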;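 note: cells exposed to compounds for one day before reading; 0% = median of all test compound wells on the plate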
# TTR inh HuH7 = TTR promoter reporter inhibitors in hepatoma cells, counter-screen for TTR transcription activator project, cell-based, luminescence, HuH7 hepatoma; shares compounds with TTR transcr act; AID 1117279, 2014; HuH7 TTR promoter-Gaussia luciferase reporter; 1,100 compounds, 4% hits; inhibition, % at 16.7 µM;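 active = average inhibition above the solvent-only control wells' mean plus 3 SD, cut at about 15% in these data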;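 note: 0% = cells with DMSO only and 100% = cells with inhibitor control FD; inhibitors lower well luminescence so higher value means more inhibition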
# TTR act confirm = TTR transcription activators, retest, confirmation, cell-based, luminescence, SH-SY5Y, triplicate; AID 1117280, 2014; SHSY5Y TTR promoter Gaussia luciferase; 100% = purified Lucia enzyme wells, no cells; shares compounds with TTR transcr act; activation, % at 16.7 µM; 1,100 tested, under 10 active;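 active = mean activation above a set limit taken from the earlier primary screen, cut at about 11% in these data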;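 note: 0% = DMSO-treated cells and 100% = recombinant Lucia luciferase without cells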
# Numbers without * were called inactive.
SMILES,TTR transcr act,others
Cc1nnc(SCCn2c(N3CCC(C)CC3)nc3c2c(=O)[nH]c(=O)n3C)s1,-1,
CCN(c1ccccc1)S(=O)(=O)c1ccc(C(=O)NCCc2ccc(S(N)(=O)=O)cc2)cc1,-1,
CCC(=O)Nc1cccc(-c2csc(-c3ccccc3)n2)c1,-1,
O=C(NCc1cccc(Cl)c1)c1ccc(-c2csnn2)cc1,0,
O=C(Nc1ccccc1)C1=C(c2ccccc2)S(=O)(=O)CCS1(=O)=O,-6,
CCOC(=O)N/N=C/c1ccc(F)cc1F,26*,TTR inh HuH7=-4;TTR act confirm=0
N#Cc1cccc(NC(=O)CCn2ccnc2)c1,2,
COc1ccc(CN(C)CC(=O)Nc2ccccc2C(F)(F)F)cc1,-1,
CCCc1ccc(C(=O)CCC(=O)O)cc1,-3,
Cc1cccc(NS(=O)(=O)c2cc(C(=O)N3CCCC3)ccc2Cl)c1,10*,TTR inh HuH7=-10;TTR act confirm=0
O/N=C(\c1ccc(Cl)cc1)c1cc2ccccc2o1,-2,
CC(=O)c1c(C)[nH]c(C(=O)CSc2nc3ccccc3c(=O)n2CCCO)c1C,-2,
CC(C)c1ccc(NC2CCCN(C(=O)CCn3cnnn3)C2)cc1 (stereo unspecified),2,
O=C(O)C(c1ccccc1)C(O)C1CCCC1 (stereo unspecified),-1,
COc1ccc(-c2ccc(C(=O)NCC3CC3)c3occc23)c(C)c1,-2,
COc1ccc(/C=N/n2c(N)c(S(=O)(=O)c3cccs3)c3nc4ccccc4nc32)cc1OC,0,
Cc1cccc(NCCC(=O)c2ccc([N+](=O)[O-])cc2)c1C,0,
COc1cccc(NC(=O)COC(=O)c2c3c(nc4ccccc24)CCC(C)C3)c1 (stereo unspecified),11*,TTR inh HuH7=-3;TTR act confirm=0
CN(N=Nc1cccc([N+](=O)[O-])c1)c1cccc([N+](=O)[O-])c1,20*,TTR inh HuH7=-8;TTR act confirm=-1
O=C(CCCSc1nc2ccccc2[nH]1)Nc1ccccc1,0,
CNc1ccc(/C=C(\C#N)C(=O)Nc2ccccn2)cc1[N+](=O)[O-],23*,TTR inh HuH7=-12;TTR act confirm=0
Cc1c(C(=O)O)sc(S(=O)(=O)N2CCNCC2)c1C(=O)O,-1,
COc1cc(/C=N/NC(=O)c2c(C)nnn2-c2nonc2N)ccc1O,-2,
C=CCN(CC=C)C(=O)c1ccncc1,4,
O=C(CCCCC(=O)OCC1COCO1)OCC1COCO1 (stereo unspecified),10*,TTR inh HuH7=-2;TTR act confirm=0
SMILES,TTR transcr act,others
CN(Cc1ccccc1)C(=O)c1ccc2c(c1)S(=O)(=O)N=C1CCCCCN12,0,
CCCCC(c1nnnn1C1CCCC1)N1CCN(C2CCCCC2)CC1 (stereo unspecified),1,
Cc1cc(Cl)nc2c(C(C)C)cccc12,17*,TTR inh HuH7=-10;TTR act confirm=-1
C[C@@H]1CCCCO[C@H](CN(C)S(=O)(=O)c2cccs2)[C@H](C)CN([C@@H](C)CO)C(=O)c2cc(NC(=O)NC3CCCCC3)ccc2O1,0,
CCOC(=O)NC(=O)/C(C#N)=N\Nc1cccc(Cl)c1,2,
COC(=O)C(CSCc1ccccc1)NC(=O)CCNC(=O)OCc1ccccc1 (stereo unspecified),14*,TTR inh HuH7=-16;TTR act confirm=0
Cc1cccc(NC(=O)CSc2nnc(NC(=O)c3ccco3)s2)c1,11*,TTR inh HuH7=-29;TTR act confirm=3
CS(=O)(=O)Nc1ccc(S(=O)(=O)NCCc2ccccc2)cc1,1,
O=C(CCS(=O)(=O)c1ccc(Br)cc1)N1CCN(Cc2ccccc2)CC1,-1,
COc1ccc(NC(=O)Cn2nnc(C(=O)NCc3cccs3)c2N)c(OC)c1,2,
COC(=O)c1cc2c(s1)-c1ccccc1CC2,-1,
CCC(=O)Nc1nnc(-c2ccco2)o1,1,
S=C(Cc1ccccc1)Nc1ccccc1,1,
CSc1nsc(SC)c1NC(=O)OCc1ccccc1,2,
Cc1cc(C)n(CCC(=O)N/N=C/c2cccc([N+](=O)[O-])c2)n1,0,
CN(C)C=Nc1c(Br)cc(Br)c2nonc12,-1,
CCCSc1ncnc2[nH]ncc12,13*,TTR inh HuH7=-4;TTR act confirm=0
Cc1ccc(/C=C/c2nc3ccccc3c(=O)[nH]2)cc1,0,
O=C(NCCc1ccccc1)OCc1cn(-c2cccc(C(F)(F)F)c2)nn1,4,
CCOC(=O)C1CCCN(C(=O)c2cn(CC)c(=O)c3cc(OC)c(OC)cc23)C1 (stereo unspecified),1,
O=[N+]([O-])c1cccc(/C=N/N2CCN(Cc3ccc(Cl)cc3)CC2)c1,-2,
COc1ccc(N(C(C)C(=O)N/N=C/c2cccnc2)S(C)(=O)=O)cc1 (stereo unspecified),-1,
